Data: PubChem BioAssay (NCATS)
Where “and” joins values, the source holds several entries; their conditions need not be identical. Equal values may be shown once. Results filed as inconclusive are left out. Calls of active or inactive are those of the source. Unless noted, the call rests on the fitted dose curve; in most records, active means well fitted curve in the direction sought with a large enough effect; inconclusive means small, poorly fitted or top-dose-only effect, or another doubt; inactive means no such curve, though single readings can be large; an effect the other way counts as inactive or inconclusive.

What was measured:
[1] = biological target: Alpha-galactosidase A (Homo sapiens) (UniProt P06280); test: Counterscreen for Glucocerebrosidase Inhibitors: qHTS Assay for Human alpha-Galactosidase at pH 4.5 (AID 992); further: 0% is about no effect
Sequence of Alpha-galactosidase A (Homo sapiens) (P06280 whole entry, looked up): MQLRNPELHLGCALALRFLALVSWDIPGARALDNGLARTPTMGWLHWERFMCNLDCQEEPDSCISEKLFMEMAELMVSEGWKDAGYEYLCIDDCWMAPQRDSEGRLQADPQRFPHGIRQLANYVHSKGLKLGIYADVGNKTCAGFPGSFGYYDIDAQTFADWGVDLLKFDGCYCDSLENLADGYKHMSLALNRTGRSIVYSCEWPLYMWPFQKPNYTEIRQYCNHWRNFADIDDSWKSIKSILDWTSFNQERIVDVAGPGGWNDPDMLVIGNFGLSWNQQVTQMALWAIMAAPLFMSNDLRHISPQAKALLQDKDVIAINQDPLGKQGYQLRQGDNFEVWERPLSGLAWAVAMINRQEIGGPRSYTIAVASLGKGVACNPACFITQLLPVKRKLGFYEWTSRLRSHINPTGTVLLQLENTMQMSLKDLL
Method in brief: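 Citrate buffer pH 4.5, Tween-20 0.005%. Enzyme 2 nM, substrate 80 uM, 20 min RT. Stop pH 10. Fluorescence Ex 365/Em 440. AC50 by Hill fit.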

[2] = biological target: alpha-glucosidase (Oryza sativa, rice) (UniProt Q653V4); test: Counterscreen for Glucocerebrosidase Inhibitors: qHTS Assay for Rice alpha-Glucosidase at pH 5.0 (AID 997);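 further: 0% = full activity with enzyme and -100% = basal without enzyme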
Method in brief: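 Endpoint fluorogenic assay at pH 5.0: compounds (0.7 nM to 77 uM) titrated against 4 nM rice enzyme and 400 uM 4-MU-alpha-glucoside for 20 min at room temperature; NaOH/glycine stop, read ex 365/em 440 nm, Hill-fitted AC50.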

[3] = biological target: Alpha-galactosidase (Coffea arabica) (UniProt Q42656); test: Counterscreen for Glucocerebrosidase Inhibitors: qHTS Assay for Coffee Bean alpha-Galactosidase at pH 5.9 (AID 998);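 further: plate controls were uninhibited enzyme for no effect and no-enzyme basal signal for full effect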
Sequence of Alpha-galactosidase (Coffea arabica) (Q42656 whole entry, looked up): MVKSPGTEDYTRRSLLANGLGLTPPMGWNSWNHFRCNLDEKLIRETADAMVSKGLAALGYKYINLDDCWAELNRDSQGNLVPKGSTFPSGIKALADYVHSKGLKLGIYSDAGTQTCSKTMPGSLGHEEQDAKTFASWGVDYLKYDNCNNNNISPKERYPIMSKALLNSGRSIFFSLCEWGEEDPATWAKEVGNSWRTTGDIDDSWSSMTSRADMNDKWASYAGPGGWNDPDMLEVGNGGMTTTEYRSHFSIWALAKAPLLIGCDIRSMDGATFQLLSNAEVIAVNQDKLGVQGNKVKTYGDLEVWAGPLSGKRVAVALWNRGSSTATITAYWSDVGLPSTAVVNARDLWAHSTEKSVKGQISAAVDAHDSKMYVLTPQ
Method in brief: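 Fluorogenic 4-MU substrate hydrolysis, 80 uM substrate and 2 nM coffee bean alpha-galactosidase, pH 5.9 citrate buffer, 20 min at room temperature, then NaOH/glycine stop. Titration 0.7 nM–77 uM, normalized to no-enzyme and enzyme controls, AC50 via Hill equation.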

[4] = Validation of Assay for Modulators of Lamin A Splicing (AID 1459; active means well fitted curve in the direction sought with a large enough effect in the signal ratio; the % refers to the signal ratio;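 further: cells exposed to compound for two days before reading; 0% is about no effect; ratio rise marks activators and ratio drop marks inhibitors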)
Method in brief: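 Readout: ratio of GFP (500-530 nm) to RFP (575-640 nm) total object intensity by 488 nm laser-scanning cytometry after 48 hrs. Cells were HeLa S3 clones carrying lamin A-EGFP minigene plus DsRed2 viability reporter; vehicle 0.5% DMSO final.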

[5] = qHTS Assay for Lipid Storage Modulators (AID 1519; calls by dose curve; on activity change, negative = inhibition: on the % scale 0 is the no-effect control and ±100 the full control effect); conditions: Drosophila S3 cells, BODIPY lipid droplet/cell ratio, laser cytometry, cells loaded with oleic acid
Method in brief: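 Cells seeded at 5,000 per well were treated with compounds over a concentration series and loaded with oleic acid (400 uM, as added). Lipid droplet fluorescence (488 nm excitation, 500-530 nm channel) was read by laser-scanning cytometry and normalized to 20 uM Triacsin C.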

[6] = biological target: DNA repair nuclease/redox regulator APEX1 (Homo sapiens) (UniProt P27695); test: qHTS Validation Assay for Inhibitors of the Human Apurinic/apyrimidinic Endonuclease 1 (APE1) (AID 1705;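 further: TAMRA fluorescence gain over two minutes as APE1 cuts a quenched THF abasic duplex; on the % scale 0 is the no-effect control and ±100 the full control effect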)
Sequence of DNA repair nuclease/redox regulator APEX1 (Homo sapiens) (P27695 whole entry, looked up): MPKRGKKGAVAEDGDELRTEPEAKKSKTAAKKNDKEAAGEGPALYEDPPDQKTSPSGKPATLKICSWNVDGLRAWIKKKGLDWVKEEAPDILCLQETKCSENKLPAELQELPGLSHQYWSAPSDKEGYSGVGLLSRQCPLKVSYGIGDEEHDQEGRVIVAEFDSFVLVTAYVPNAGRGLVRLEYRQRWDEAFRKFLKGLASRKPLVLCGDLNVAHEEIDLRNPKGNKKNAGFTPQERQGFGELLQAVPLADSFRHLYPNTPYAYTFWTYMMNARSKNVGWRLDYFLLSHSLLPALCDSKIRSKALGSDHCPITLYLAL
Method in brief: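 Read-out: TAMRA fluorescence (525 nm ex, 598 nm em) from cleavage of a quenched THF abasic-site duplex, 50 nM final; activity taken as intensity change between third and first of three reads 60 s apart.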

[7] = Counterscreen for APE1 Inhibitors: Fluorescent Dye Displacement Validation Assay (AID 1707);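 further: plate controls were ThO with dsDNA and no compound for no effect and ThO without dsDNA for full effect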
Method in brief: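 Signal: ThO fluorescence (ex 480 nm/em 540 nm) on binding 50 nM dsDNA; displacement by test compound reduces it. Conditions: 250 nM dye, 50 mM Tris-HCl pH7.5, 2 mM MgCl2, 50mM NaCl, 0.01% Tween-20.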

[8] = qHTS for differential inhibitors of proliferation of Plasmodium falciparum line 7G8 (AID 1815);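 further: parasite growth measured after three days of incubation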; further: potency means the concentration at half of the fitted maximal effect;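 on activity change, negative = inhibition: plate controls were vehicle wells for no effect and reference inhibitor wells for full effect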
[9] = qHTS for differential inhibitors of proliferation of Plasmodium falciparum line GB4 (AID 1816); conditions: Potency: Plasmodium falciparum GB4 proliferation inhibition;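 further: parasite growth measured after 72 h incubation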; further: potency means the concentration at half of the fitted maximal effect;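 on activity change, negative = inhibition: 0% = vehicle DMSO and -100% = reference inhibitor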
[10] = qHTS for differential inhibitors of proliferation of Plasmodium falciparum line 3D7 (AID 1876); further: potency means the concentration at half of the fitted maximal effect
[11] = qHTS for differential inhibitors of proliferation of Plasmodium falciparum line D10 (AID 1877);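 further: parasites grown with compound for 72 h before DNA staining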; further: potency means the concentration at half of the fitted maximal effect;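 on activity change, negative = inhibition: plate controls were vehicle wells for no effect and reference inhibitor wells for full effect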
[12] = qHTS for differential inhibitors of proliferation of Plasmodium falciparum line Dd2 (AID 1882); conditions: Potency: Plasmodium falciparum Dd2 proliferation inhibition;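 further: plate controls were DMSO vehicle for no effect and 0.29 µM artemisinin for full effect; nearly all actives have a fitted effect of over 65% in size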
Method in brief: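 SYBR Green DNA fluorescence (ex 485, em 535 nm) after overnight lysis quantifies parasite growth; compound exposure lasted 72 h at 37 C on infected red cells at 2.5% hematocrit, 0.3% parasitemia (final). Artemisinin 0.29 uM and vehicle wells define normalization.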

[13] = qHTS for differential inhibitors of proliferation of Plasmodium falciparum line W2 (AID 1883); conditions: Potency: Plasmodium falciparum W2 proliferation inhibition;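 further: parasites grown with compound for 72 h before lysis and staining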; further: potency means the concentration at half of the fitted maximal effect;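 on activity change, negative = inhibition: 0% = vehicle wells and -100% = control inhibitor wells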
[14] = qHTS for differential inhibitors of proliferation of Plasmodium falciparum line HB3 (AID 1886); conditions: Potency: Plasmodium falciparum HB3 proliferation inhibition;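 further: parasites grown with compound for 72 h before SYBR Green readout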; further: potency means the concentration at half of the fitted maximal effect;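 on activity change, negative = inhibition: plate controls were vehicle for no effect and reference inhibitor for full effect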
[15] = biological target: Ferritin light chain (Equus caballus) (UniProt P02791); test: qHTS Validation Assay for Identification of Novel General Anesthetics (AID 2323); further: on the % scale 0 is the no-effect control and ±100 the full control effect
Sequence of Ferritin light chain (Equus caballus) (P02791 2-175 limits assumed): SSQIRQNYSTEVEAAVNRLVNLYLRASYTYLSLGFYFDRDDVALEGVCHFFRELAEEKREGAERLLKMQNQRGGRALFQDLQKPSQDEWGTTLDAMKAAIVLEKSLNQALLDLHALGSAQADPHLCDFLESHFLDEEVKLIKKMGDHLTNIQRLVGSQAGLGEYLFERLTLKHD
Method in brief: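 10 uM horse-spleen apoferritin + 1-AMA (50% saturated, PBS); cpd pin-transferred, 10 min RT. Ex 380/Em 535 nm endpoint. Activity normalized between free 1-AMA and 1-AMA/apoferritin; 4-parameter Hill fit of concentration-response.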

[16] = qHTS Assay for Modulators of Human Peripheral Myelin Protein 22 (PMP22) Expression/Activity (AID 1967; active means well fitted curve in the direction sought with a large enough effect in the signal ratio; the % refers to the signal ratio;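 further: 0% = untreated cells and 100% end not stated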)
Method in brief: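 Mouse MSC80 Schwann line, Pmp22 promoter–CBG68 reporter, EF-alpha–CBR internal control. 24h compound exposure, 37 °C/5% CO2, DMEM + 10% FBS. Readout: corrected green/red luminescence ratio, normalized to untreated cells; concentration-response curves fitted and classified.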

[17] = biological target: Endonuclease 4 (Escherichia coli (strain K12)) (UniProt P0A6C1); test: Counterscreen for APE1 Inhibitors: qHTS Validation Assay for Inhibitors of Endonuclease IV (AID 1708); further: on the % scale 0 is the no-effect control and ±100 the full control effect
Method in brief: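 Incision of a double-stranded 50 nM TAMRA/BHQ-2 abasic substrate was followed kinetically (525/598 nm, reads every 60 s) after 15 min enzyme–compound preincubation with 2 nM EndoIV in pH 7.5 Tris buffer with MgCl2, DTT and Tween-20; concentration-response format.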

[18] = measured here: cell count channel max response
[19] = measured here: lipid channel max response

O=C(O)Cc1cnc[nH]1
19%: max response [5, 19]
inactive: outcome [1] | outcome [2] | outcome [3] | outcome [4] | activity change, negative = inhibition ([5]; at 57.5 µM (top of the series)) -0.977% | Potency [6] | Potency [7] | Potency [8] | Potency [9] | Potency [10] | Potency [11] | Potency [12] | Potency [13] | Potency [14] | outcome [15]
21.8%: max response [5, 18]

NCCc1c[nH]c2ccc(O)cc12
-5.09% and -12.1%: max response [5, 18]
-6.32% and -9.72%: max response [5, 19]
inactive: outcome [1] | outcome [2] | outcome [3] | outcome [4] | activity change, negative = inhibition ([5]; at 25.7 µM (top of the series)) -0.711% | activity change, negative = inhibition ([5]; at 57.5 µM (top of the series)) 0.919% | Potency [6] | Potency [7] | Potency [8] | Potency [9] | Potency [10] | Potency [11] | Potency [12] | Potency [13] | Potency [14] | outcome [16] | outcome [15]

C#CCOC(=O)C1=CCCN(C)C1
13.4%: max response [5, 18]
20.6%: max response [5, 19]
inactive: outcome [1] | outcome [2] | outcome [3] | outcome [4] | activity change, negative = inhibition ([5]; at 57.5 µM (top of the series)) 6% | Potency [6] | Potency [7] | Potency [12] | outcome [15]
active: Potency [10] 12.6 µM | Potency [13] 15.8 µM

CNCCc1c[nH]c2ccc(O)cc12
5.25% and 4.7%: max response [5, 18]
5.9% and 3.87%: max response [5, 19]
inactive: outcome [1] | outcome [2] | outcome [3] | outcome [4] | activity change, negative = inhibition ([5]; at 57.5 µM (top of the series)) 1.79% and 0.655% | Potency [6] | Potency [7] | Potency [17] | Potency [8] | Potency [9] | Potency [10] | Potency [11] | Potency [12] | Potency [13] | Potency [14] | outcome [16] | outcome [15]

C[C@@H]1O[C@H](C[N+](C)(C)C)C[C@H]1O
inactive: outcome [1] | outcome [2] | outcome [3] | outcome [4] | activity change, negative = inhibition ([5]; at 57.5 µM (top of the series)) -2.01% | Potency [6] | Potency [7] | Potency [17] | Potency [8] | Potency [9] | Potency [10] | Potency [11] | Potency [12] | Potency [13] | Potency [14] | outcome [16] | outcome [15]
40.6%: max response [5, 18]
38%: max response [5, 19]

CCCN1CCO[C@@H]2c3cc(O)ccc3OC[C@H]21
inactive: outcome [1] | outcome [2] | outcome [3] | outcome [4] | Potency [6] | Potency [7] | Potency [17] | Potency [8] | Potency [9] | Potency [10] | Potency [11] | Potency [12] | Potency [13] | Potency [14] | outcome [16] | outcome [15]

NC(=O)CN1CC(O)CC1=O (stereo not given)
active: Potency [14] 2.82 µM
18.3%: max response [5, 18]
inactive: outcome [4] | activity change, negative = inhibition ([5]; at 57.5 µM (top of the series)) 3.41% | Potency [7] | Potency [17] | Potency [8] | Potency [9] | Potency [10] | Potency [11] | Potency [12] | Potency [13] | outcome [16] | outcome [15]
20.4%: max response [5, 19]

CCCN(CCC)[C@@H]1CCc2ccc(O)cc2C1
active: Potency [8] 8.91 µM | Potency [9] 14.1 µM | Potency [13] 11.2 µM
inactive: outcome [1] | outcome [2] | outcome [3] | outcome [4] | activity change, negative = inhibition ([5]; at 57.5 µM (top of the series)) -4.72% and 0.978% | Potency [6] | Potency [7] | Potency [17] | Potency [10] | Potency [11] | Potency [14] | outcome [16] | outcome [15]
-36.9% and -10.5%: max response [5, 18]
-41.2% and -9.44%: max response [5, 19]

C=CCN1CC[C@]23CCCCC2[C@H]1Cc1ccc(O)cc13 (stereo not given in full)
inactive: outcome [4] | Potency [6] | Potency [7] | Potency [17] | Potency [10] | Potency [11] | Potency [14] | outcome [16] | outcome [15]
active: Potency [8] 11.2 µM | Potency [9] 11.2 µM | Potency [13] 7.08 µM

NC(=NCCC[C@H](N)C(=O)O)N[N+](=O)[O-]
0.435%: max response [5, 19]
-0.432%: max response [5, 18]
inactive: outcome [1] | outcome [2] | outcome [3] | outcome [4] | activity change, negative = inhibition ([5]; at 57.5 µM (top of the series)) 0.0348% | Potency [6] | Potency [7] | Potency [17] | Potency [8] | Potency [9] | Potency [10] | Potency [11] | Potency [12] | Potency [13] | Potency [14] | outcome [15]

O=C(O)CC[N+](=O)[O-]
11.6% and 14.1%: max response [5, 18]
inactive: outcome [1] | outcome [2] | outcome [3] | outcome [4] | activity change, negative = inhibition ([5]; at 57.5 µM (top of the series)) 1.53% and -0.853% | Potency [6] | Potency [7] | Potency [17] | Potency [8] | Potency [9] | Potency [10] | Potency [11] | Potency [12] | Potency [13] | Potency [14] | outcome [16] | outcome [15]
18.9% and 15.4%: max response [5, 19]

NCCc1c[nH]c2ccccc12
17.6%: max response [5, 19]
8.58%: max response [5, 18]
inactive: outcome [1] | outcome [2] | outcome [3] | outcome [4] | activity change, negative = inhibition ([5]; at 57.5 µM (top of the series)) 5.62% | Potency [6] | Potency [7] | Potency [17] | Potency [11] | Potency [12] | outcome [15]

c1ccc2sc(C3(N4CCCCC4)CCCCC3)cc2c1
4.98% and -30.4%: max response [5, 19]
-3.55% and -30.8%: max response [5, 18]
inactive: outcome [1] | outcome [2] | outcome [3] | outcome [4] | activity change, negative = inhibition ([5]; at 57.5 µM (top of the series)) -6.45% and -1.27% | Potency [6] | Potency [7] | Potency [17] | outcome [15]
active: Potency [8] 10 µM | Potency [9] 11.2 µM | Potency [10] 11.2 µM | Potency [11] 10 µM | Potency [13] 7.94 µM | Potency [14] 11.2 µM
